# A selection: hits, their analogues and other compounds. The true share with any hit is near 4.2%.
# DAX1 inh – DAX1 (NR0B1) inhibition, primary screen; AID 652010; HEK293T StAR-luciferase reporter, SF-1/DAX-1 repression relief; 370,000 compounds, 1.1% hits; inhibition, % at 6.8 µM;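 active = inhibition above the mean over all tested compounds plus 3 SD, cut at about 3.6% in these data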;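 also: 0% = DAX-1 cells with DMSO and 100% = cells lacking DAX-1 with DMSO; higher inhibition means more luminescence from relief of DAX-1 repression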
# hgDAF12 agonist – hgDAF-12 agonism, primary luciferase screen; 370,000 compounds, 1.8% hits; activation, % at 6.8 µM; AID 687014; HEK293 GAL4-hgDAF12 UAS-luciferase reporter, agonist luminescence; normalized to butyrate control;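 active = activation above a cutoff set at the mean of all screened compounds plus 3 SD, cut at about 10% in these data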;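 also: 0% = DMSO wells and 100% = sodium butyrate wells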
# hcDAF-12 act – activates DAF-12 receptor from parasite H. contortus; AID 652067; HEK293 hcDAF-12 lit1-tk-luc reporter, luminescence; 0% DMSO, 100% Δ7-dafachronic acid; 370,000 compounds, 1.4% hits; activation, % at 6.8 µM;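 active = activation above the mean of all tested compounds plus 3 SD, cut at about 5.5% in these data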;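 also: 100% = response to 3 µM Δ7-dafachronic acid high control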
# Wnt act – activators of Wnt/beta-catenin signaling; activation, % at 9.35 µM; Wnt/beta-catenin reporter cell assay, activator, plate reader; 300,000 compounds, 1.2% hits; in the data active = activation above about 30%, passing the limit was not always enough; inconclusive = no clear call, values can overlap the other calls;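 also: 0% = neutral control wells and 100% = positive control wells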
# esBAF inh – inhibitors of esBAF chromatin remodeling in mouse ES cells; Bmi1-luciferase knock-in reporter, 24 h; 100% = twice the neutral-well signal; reporter increase, % at 12.5 µM; 350,000 compounds, 2% hits; in the data active = activation above about 40%; inconclusive = no clear call, values can overlap the other calls;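 also: 0% = median of the plate's neutral control wells and 100% = double that signal; a rise in the Bmi1 reporter signal indicates esBAF inhibition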
# ssDAF12 agonist – S. stercoralis DAF-12 activation, primary screen; AID 652126; activation, % at 6.8 µM; 370,000 compounds, 1% hits; HEK293 ssDAF-12/GRIP1 lit1-tk-luc reporter, luminescence; % of 3 µM dafachronic acid response;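 active = activation above the mean over all tested compounds plus 3 SD, cut at about 0.9% in these data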;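 also: 0% = DMSO-only wells and 100% = 3 µM delta7-dafachronic acid wells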
# DAX1 conf – NR0B1 (human) inhibition, confirmation | 2,400 compounds, 87% hits | inhibition, % at 6.8 µM | shares compounds with DAX1 inh | HEK293T StAR-promoter luciferase reporter, SF-1/DAX-1 repression;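 active = inhibition above the average of every tested compound plus 3 SD, cut at about 3.8% in these data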;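 also: 0% = DAX-1 cells with DMSO and 100% = no DAX-1 control cells with DMSO; active compounds raise luminescence by relieving repression of the StAR reporter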
# Target sequence (P51843 whole entry, looked up): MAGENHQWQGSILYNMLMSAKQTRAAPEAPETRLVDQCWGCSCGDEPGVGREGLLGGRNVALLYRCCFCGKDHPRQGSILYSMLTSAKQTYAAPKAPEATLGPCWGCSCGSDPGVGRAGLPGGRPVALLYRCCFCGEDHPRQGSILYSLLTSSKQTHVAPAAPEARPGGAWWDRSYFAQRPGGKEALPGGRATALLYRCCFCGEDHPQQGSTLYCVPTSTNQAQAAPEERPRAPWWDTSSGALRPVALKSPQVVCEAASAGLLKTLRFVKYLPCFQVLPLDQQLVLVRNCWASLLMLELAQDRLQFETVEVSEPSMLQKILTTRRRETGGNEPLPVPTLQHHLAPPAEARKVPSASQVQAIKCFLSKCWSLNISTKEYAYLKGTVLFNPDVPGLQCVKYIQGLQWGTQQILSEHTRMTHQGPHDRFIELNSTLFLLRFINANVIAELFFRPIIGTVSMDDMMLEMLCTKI
# SF1 AF2mut Luc – counter-screen for DAX1 inhibitors: nonselective inhibitors with SF-1 AF2 mutant; shares compounds with DAX1 inh; 2,400 compounds, 78% hits; AID 652136; HEK293 StAR-luciferase, luminescence; inhibition, % at 6.8 µM;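 active = inhibition above the mean of all tested compounds plus 3 SD, cut at about 3% in these data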;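 also: 0% = DAX-1 transfected cells with DMSO and 100% = cells without DAX-1 with DMSO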
# LXR ag – LXR-beta agonism as hcDAF-12 counter-screen | shares compounds with hcDAF-12 act | HEK293 Gal4-LXR tk-luc reporter, luminescence, 24 h; normalized: DMSO 0%, positive control 100% | activation, % at 6.8 µM | 3,400 tested, under 10 active;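 active = mean percent activation of the reporter above a cutoff set as the average over tested compounds plus their standard deviation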
# hcDAF12 ag – confirmation of H. contortus DAF-12 agonists | 3,400 compounds, 61% hits | HEK293 hcDAF-12 lit1-tk-luc reporter, luminescence; % of Δ7-dafachronic acid response | AID 743032 | shares compounds with hcDAF-12 act | activation, % at 6.8 µM;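 active = mean activation across triplicate tests above the threshold derived from the earlier primary screen, cut at about 5.5% in these data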;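 also: 0% = DMSO only wells and 100% = 3 µM Δ7-dafachronic acid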
# hgDAF12 ag – confirmation of H. glycines DAF-12 agonists; HEK293 GAL4-hgDAF12 luciferase reporter, agonist mode; percent of butyrate response; activation, % at 6.8 µM; 3,300 compounds, 80% hits; shares compounds with hgDAF12 agonist;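 active = mean activation over triplicate wells above the hit cutoff derived from the earlier primary screen, cut at about 11% in these data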;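 also: 0% = DMSO low control and 100% = 2 mM sodium butyrate high control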
# LXRb DAF12 ctr – LXR-beta agonism as DAF-12 counter-screen. HEK293 Gal4-LXR luciferase reporter, 24 h. 3,300 tested, under 10 active. shares compounds with hgDAF12 agonist. activation, % at 6.8 µM. AID 743051;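 active = mean activation of the triplicate above a set limit carried over from the primary screen, none filed active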
# Starred values were filed as active, the others as inactive; u = inconclusive; x = no result given.
SMILES,DAX1 inh,hgDAF12 agonist,hcDAF-12 act,Wnt act,esBAF inh,ssDAF12 agonist,DAX1 conf,SF1 AF2mut Luc,hgDAF12 ag,LXRb DAF12 ctr,others
C[C@H](CO)N1C[C@H](C)[C@H](CN(C)CC2CC2)Oc2cc(/C=C/c3ccccc3)ccc2S1(=O)=O,x,x,x,x,0,x,x,x,x,x,
COC(=O)N/N=C\C=C\c1ccc2c(c1)OCO2,2,7,3,x,x,-1,x,x,x,x,
O=C(NCCc1ccccn1)c1ccc(OC(F)F)cc1,5.4*,16*,4,14,-10,-1,9.3*,3.8*,15*,0,
NC(=O)c1c[nH]c2ccccc12,0,-1,4,-1,9,-1,x,x,x,x,
Cc1ccc(NC(=O)c2cc3ccccc3o2)nc1,16*,19*,14*,65*,x,1.5*,17*,9.9*,19*,1,LXR ag=2;hcDAF12 ag=14*
CCN=c1scc(-c2ccc(F)cc2)n1/N=C/c1ccccn1,6.8*,21*,2,17,x,-2,7.2*,4.8*,8,0,
COc1ccc2cc(C[C@@H]3CC[C@@H](CO)O3)ccc2c1,5.0*,15*,4,21,67*,0,8.1*,5.4*,12*,1,
CCCN(C)C[C@H]1Oc2cc(C#CC3CCCC3)ccc2S(=O)(=O)N([C@H](C)CO)C[C@H]1C,x,x,x,x,-4,x,x,x,x,x,
Cc1csc(NC(=O)c2ccc(Cl)nc2)n1,0,7,3,0,27,0,x,x,x,x,
O=C(Nc1nc2ccccc2[nH]1)C1CCCC1,4.9*,15*,4,15,38,0,6.5*,5.7*,13*,1,
CCSc1ccc(-c2ccc(C)cc2)nn1,11*,20*,11*,4,x,0,17*,7.4*,17*,1,LXR ag=2;hcDAF12 ag=6.1*
Cc1cc2nn(-c3ccc(F)cc3)nc2cc1N,4.0*,18*,14*,19,-13,1.4*,x,x,24*,1,LXR ag=2;hcDAF12 ag=16*
Cc1ccc(C(=O)Nc2nc3ccccc3s2)s1,4.8*,21*,12*,x,-6,1,16*,6.2*,22*,1,LXR ag=2;hcDAF12 ag=11*
Cc1cc(N/C=C/C(=O)c2cccc3ccccc23)no1,0,0,-1,x,31,-2,x,x,x,x,
Nc1c(-c2ccccc2)cnc2cc(-c3ccccc3)nn12,6.0*,22*,2,56*,x,0.9*,16*,7.7*,26*,1,
COC(=O)c1sc2nc3c(cc2c1N)CCCC3,5.1*,25*,6.5*,58*,x,0,13*,6.8*,18*,1,
O=C(Nc1ccc2c(c1)OCO2)c1ccc(Cl)s1,4.6*,16*,14*,x,0,1.9*,12*,9.9*,21*,1,LXR ag=2;hcDAF12 ag=12*
COc1ccc2c(c1OC)C(=O)OC2Nc1nc(-c2ccc(-c3ccccc3)cc2)cs1 (stereo unspecified),5.1*,21*,9.1*,19,x,0.9*,10*,6.5*,14*,1,LXR ag=1;hcDAF12 ag=3
COc1ccc(/C=C/C(=O)O/N=C(\N)c2ccccn2)cc1OC,6.2*,29*,7.2*,1,u,0,5.4*,3.0*,11*,1,LXR ag=1;hcDAF12 ag=4
CCn1c(C)cc(C(=O)CSc2nnnn2C2CCCC2)c1C,9.6*,13*,3,3,-11,0,13*,7.4*,17*,1,
O=c1c2ccccc2oc2c1oc1ccccc12,6.6*,15*,5,25,54*,0,7.3*,6.5*,13*,0,
CC(=O)Nc1ccc2c(c1)C(=O)N(C)[C@H]1CC[C@H](CC(=O)NCc3ccc(F)cc3)O[C@H]1CO2,x,x,x,x,-3,x,x,x,x,x,
COC(=O)C[C@H]1CC[C@@H]2[C@H](COc3ccc(NC(=O)c4ccccc4F)cc3C(=O)N2C)O1,x,x,x,x,2,x,x,x,x,x,
O=C(NCc1ccc(Cl)cc1)C(=O)c1cn(CC(=O)N2CCOCC2)c2ccccc12,0,2,-3,5,12,-1,x,x,x,x,
CCOCc1nnc(NC(=O)c2cccc(OC)c2)s1,2,4,2,1,x,0,x,x,x,x,
SMILES,DAX1 inh,hgDAF12 agonist,hcDAF-12 act,Wnt act,esBAF inh,ssDAF12 agonist,DAX1 conf,SF1 AF2mut Luc,hgDAF12 ag,LXRb DAF12 ctr,others
COc1ccc(-c2cn3cc(C)ccc3n2)cc1Br,6.9*,20*,14*,18,x,1.2*,19*,8.2*,20*,1,LXR ag=1;hcDAF12 ag=6.5*
O=C(Nc1ccccc1)C1=C[C@H](c2ccc(C(F)(F)F)cc2)C[C@H](OCCCCO)O1,-1,2,0,10,34,0,x,x,x,x,
Fc1cccc(/C=N/Nc2ccc3ccccc3n2)c1,6.7*,21*,12*,13,x,1.7*,16*,6.6*,20*,1,LXR ag=2;hcDAF12 ag=11*
Cc1ccc(-c2cc(-c3ccccc3Cl)[nH]n2)c(O)c1,6.0*,20*,10*,30,52*,1.4*,14*,8.0*,21*,1,LXR ag=1;hcDAF12 ag=11*
COc1ccc(-c2noc(-c3ccccc3Cl)n2)cc1OC,3,7,2,0,u,-1,x,x,x,x,
O=C(c1ccccc1)n1ccc(-c2cnc(-c3ccccc3)s2)n1,4.9*,18*,7.7*,x,x,1.0*,13*,5.6*,20*,1,LXR ag=2;hcDAF12 ag=7.1*

# High-throughput results from PubChem BioAssay.
